Measurements taken from PubChem BioAssay AID1347041 (National Center for Advancing Translational Sciences (NCATS), 2019).
Several values for one entry are separate records, joined by “and”; a condition that tells them apart may be missing. Identical values can stand only once. Among all 480,000 compounds or so, about 740 (0.15%) were called active. Cut-off read from the data, not from the text of the source: active = activity change below about -30%; inconclusive = mostly about -25% to -30%; inactive = weaker than that. The sample as a whole holds a higher share of actives than the screen did. Where a structure was tested more than once in an assay, its records may differ in their call.

target: L-lactate dehydrogenase A chain (Homo sapiens) (UniProt P00338); assay: qHTS assay for inhibitors of human lactate dehydrogenase; settings: purified LDHA, NADH/diaphorase-resazurin fluorescence; stronger effect = lower value;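 note: values are at about 110 or 230 µM; plate controls were DMSO wells for no effect and wells without enzyme for full effect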
Summary of the method: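 Enzyme activity of human lactate dehydrogenase 5 (2 nM; 0.06 mM NADH, 0.2 mM pyruvate, 5 min, RT) is measured via a resazurin/diaphorase fluorescence readout of residual NADH.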

Structure (SMILES) | activity change
Cc1ccc(S(=O)(=O)N2CCN(C(=O)Cc3sc(C)nc3-c3ccc(F)cc3)CC2)c(C)c1 | 1.74% (inactive) and -33% (active)
COC(=O)c1ccc(C2C(C#N)=C(N)Oc3c2ccc2ccccc32)cc1 (stereo unspecified) | -5.14% (inactive)
O=C(CCC1NC(=O)c2ccccc2NC1=O)NC1CCCC1 (stereo unspecified) | -4.57% (inactive)
O=[N+]([O-])c1cc(S(=O)(=O)Nc2cccc(Cl)c2)ccc1N=Nc1c(O)[nH]c2ccccc12 | -42.1% (active)
O=C(c1n[nH]c(=O)c2ccccc12)N1CCN(S(=O)(=O)c2ccccc2F)CC1 | 12.5% (inactive)
O=C(NC1CCCC1)c1nc(-c2cccc3[nH]ccc23)no1 | -3.9% (inactive)
COc1ccc(NC(=O)c2cnn3c2NC(C(=O)O)=CC3c2ccc(F)cc2)cc1 (stereo unspecified) | 18.2% (inactive)
O=C(O)C1CCN(c2ccc3nnc(C(F)(F)F)n3n2)CC1 | -1.19% (inactive)
CCNC(=O)c1nnc(C(=O)Nc2cccc(Cl)c2)s1 | 6.18% (inactive)
O=C(CN1CCN(CC(=O)c2c[nH]c3ccccc23)CC1)NC1CC1 | 0.902% (inactive)
Oc1ccc2ccccc2c1C=NCCc1ccccc1 | 43.7% (inactive)
COc1cccc2cc(C(=O)N3CCN(c4cccc(C(F)(F)F)c4)CC3)c(=O)oc12 | 3.43% (inactive)
Cc1nc2cc(NC(=O)COc3ccccc3C(C)(C)C)ccc2o1 | 3.35% (inactive)
O=C(/C=C/c1cccc(Br)c1)c1ccc(O)c(CCCl)c1 | 0.183% (inactive)
O=C(CSc1ccccc1F)c1ccc2c(c1)-c1ccccc1C2 | 10.6% (inactive)
CCN(CC)S(=O)(=O)c1ccc(N2CCCC2)c(NS(=O)(=O)c2cccs2)c1 | -11.2% (inactive)
Oc1c(Cl)cc(Cl)c(Cl)c1Cc1c(O)c(Cl)cc(Cl)c1Cl | -106% (active)
O=C(CCc1nc(-c2ccccc2)no1)N1CCc2sccc2C1c1cccs1 (stereo unspecified) | 9.21% (inactive)
Cc1n[nH]c(=O)nc1N/N=C/c1cccs1 | 10.4% (inactive)
CCOc1ccccc1NC(=O)Cn1c2ncccc2c(=O)n1-c1ccc(C)c(C)c1 | -10% (inactive)
CC(C)CC(=O)Nc1ccc(N2CCCC2)cc1 | 39.8% (inactive)
O=C(COc1ccccc1C(=O)Nc1ccccc1)NC1CC1 | 2.72% (inactive)
O=C(O)c1c(Br)c(Br)c(Br)c(Br)c1C1c2ccc(O)cc2Oc2cc(O)ccc21 | -47.5% (active)
Fc1cccc(Cl)c1CNc1ccc(Cl)cc1 | 11.8% (inactive)

Structure (SMILES) | activity change
O=C(NC1(C(F)(F)F)C(=O)Nc2c1c(=O)[nH]c(=O)n2Cc1ccco1)c1ccco1 (stereo unspecified) | -33.9% (active)
O=C(C(c1ccccc1)N1CCN(S(=O)(=O)c2cccs2)CC1)N1CCCCC1 (stereo unspecified) | 1.33% (inactive)
Cc1[nH]c2ccccc2c1C(=O)C(C)Sc1ccc2c(c1)OCCCO2 (stereo unspecified) | 7.43% (inactive)
COc1ccc2oc(=O)c(S(=O)(=O)N3CCCCCC3)cc2c1 | -6.37% (inactive)
CCn1c(SCc2ccc(F)cc2Cl)nnc1-c1ccccn1 | -9.31% (inactive)
COc1cccc(-c2c(NC(=O)c3ccc(Cl)cc3)oc3ccccc3c2=O)c1 | -5.8% (inactive)
O=C(CCc1ncc(-c2ccccc2F)o1)NCc1ccc2c(c1)OCO2 | 9.36% (inactive)
Cc1c(CC(=O)NCCCN2CCOCC2)c(=O)oc2cc(O)ccc12 | 1.59% (inactive)
Cc1ccc(-c2nc(CS(=O)CC(=O)Nc3ccc(C)c(C)c3)cs2)cc1 (stereo unspecified) | 0.528% (inactive)
O=C(COc1ccccc1F)Nc1ccc(C(=O)OCc2cc(=O)n3nc(C4CC4)sc3n2)cc1 | 0.0167% (inactive)
COCCCN(C)Cc1cccc(OC)c1 | -1.41% (inactive)
NC(N)=Nc1ccc(F)cc1 | 0.928% (inactive)
CC(C)(C)c1ccc(-c2nnc(SCC(=O)NC(=O)NC3CCCC3)n2Cc2ccco2)cc1 | 9.16% (inactive)
CCN(CC)S(=O)(=O)c1ccc(C)c(NC(=O)COc2ccc(Br)cc2Cl)c1 | -4.43% (inactive)
COc1ccccc1CCNC(=O)CSc1ccc(-c2ccccn2)nn1 | 8.88% (inactive)
CCOc1ccccc1N(CC)C(=O)Cc1noc2ccccc12 | 1.93% (inactive)
O=C(N/N=C/c1ccccc1OCCOc1ccc([N+](=O)[O-])cc1)Nc1ccccc1 | -7.59% (inactive)
O=C(CCn1ccccc1=O)Nc1ccc(Cl)cc1Cl | 11.9% (inactive)
Cc1cc(Nc2cccc(Cl)c2)n2nc(Cc3ccccc3)nc2n1 | -15% (inactive)
O=C(O)Cc1ccc(F)c2ccccc12 | 2.09% (inactive)
Cc1nc(-c2ccc(F)cc2)c(CC(=O)N2CCN(S(=O)(=O)c3ccc(F)cc3)CC2)s1 | 7.31% (inactive) and -4.86% (inactive)
C=CCOc1ccc(NC(C)=O)cc1 | 8.6% (inactive)
CC1CCC(C(C)C)C(NC(=O)c2ccccc2)C1 (stereo unspecified) | 0.148% (inactive)
c1ccc(Oc2ccc(CNc3ncccn3)cn2)cc1 | -10.1% (inactive)

Structure (SMILES) | activity change
COc1cccc(/C=N/NC(=O)c2[nH]nc3c2CCc2ccccc2-3)c1O | -78.6% (active)
CCc1nc(C#N)c(NCC(c2cccs2)N2CCOCC2)o1 (stereo unspecified) | 4.58% (inactive)
CCc1nn2c(=O)cc(CN(CC)Cc3ccc(OC)cc3)nc2s1 | 0.31% (inactive)
CSc1nnc([C@H](CC(C)C)NC(=O)OC(C)(C)C)o1 | -6.07% (inactive)
CC(=O)c1ccc(S(=O)(=O)NCc2nnnn2-c2ccccc2)cc1 | -5.01% (inactive)
O=C(N/N=C/c1ccccc1Cl)c1ccc(Cl)s1 | 5.95% (inactive)
COc1cc(CN2C(=O)C(=O)c3cccc(C)c32)ccc1OCCC(C)C | 5.04% (inactive)
COc1ccc(-c2nn3c(-c4ccc(OC)cc4)nnc3c3ccccc23)cc1 | -7.99% (inactive)
CC(C)Cn1nc(C(=O)NCc2ccccc2F)c2ccccc2c1=O | 8.3% (inactive)
CCCNC(=O)C(C)NC(=O)COc1ccccc1NC(C)=O (stereo unspecified) | -1.76% (inactive)
O=S(=O)(c1ccc2c(c1)OCCO2)c1nc(-c2cccc(Cl)c2)oc1N1CCOCC1 | -9.35% (inactive)
COc1ccc(-c2csc(-c3cc4c([nH]c3=O)CC(c3ccco3)CC4=O)n2)cc1F (stereo unspecified) | 6.35% (inactive)
Cc1ccc(N(CC(=O)N2CCN(C/C=C/c3ccccc3)CC2)S(C)(=O)=O)cc1 | -0.0793% (inactive)
O=C(Cc1c[nH]c2ccccc12)Nc1cc(F)cc(F)c1 | 0.607% (inactive)
O=C(c1ccc[nH]1)c1cc2cc(Br)ccc2o1 | -2.8% (inactive)
O=C(O)C(Sc1nc(-c2ccccc2)cc(C(F)(F)F)n1)c1ccccc1 (stereo unspecified) | 13.5% (inactive)
CC1CCN(C(=O)C(C)n2cnc3c2c(=O)n(C)c(=O)n3C)CC1 (stereo unspecified) | 1.51% (inactive)
O=C(COc1c(I)cc(Cl)c2cccnc12)N1CCCC1 | -11.3% (inactive)
CCc1n[nH]c(=S)n1/N=C/c1c[nH]c2ccc(Br)cc12 | -11% (inactive)
Cc1cc(-c2nc3ncccc3o2)ccc1NC(=O)CC12CC3CC(CC(C3)C1)C2 | -0.587% (inactive)
CC(NC(=O)c1cc(Cl)sc1Cl)C12CC3CC(CC(C3)C1)C2 (stereo unspecified) | 1.53% (inactive)
CCOC(=O)C(NC(=O)c1ccccc1)C(F)(F)F (stereo unspecified) | -5.84% (inactive)
Cc1cc2oc(=O)cc(CN3CCCCCCC3)c2cc1C | 3.97% (inactive)
